Measurements as given in PubChem BioAssay (Tox21).
The source made the active and inactive calls. Calls follow the shape of the dose curve; as a rule, active = well fitted activation curve with a large enough effect in the repeat runs; inconclusive = weak or mixed curves; inactive = flat fitted curve, though single readings scatter.

Experiment: A CellTox Green Cytotoxicity Assay to monitor cytotoxicity in HepG2 cells - 0 hour (AID 1224882); also: nearly all actives have a fitted effect of over 35% in size
Settings: CellTox Green fluorescence; series mostly up to 76.8 µM; cytotoxicity: at the top concentration
From the text: National Center for Advancing Translational Sciences [NCATS]
NIH Chemical Genomics Center [NCGC]
U.S. Environmental Protection Agency [EPA]
National Institutes of Environmental Health Sciences [NIEHS]
National Toxicology Program [NTP]
Cell-based models are critical for drug discovery. Determining the natural cytotoxic effects resulting from test compounds is an essential research activity. A CellTox Green Cytotoxicity Assay to monitor cytotoxicity in real time of continues cell culture during 40 hours of the compound treatment was used to screen Tox21 10K library compounds in HepG2 cells. CellTox Green Cytotoxicity Assay is a nonlytic, homogeneous, biofluorescent method to measure cytotoxicity in cell culture after experimental manipulation. The assay system uses a proprietary asymmetric cyanine dye that is excluded from viable cells but preferentially stains the dead cell's DNA. […] Viable cells produce no appreciable increases in fluorescence. Therefore, the fluorescence signal produced by the binding interaction with dead cell DNA is proportional to cytotoxicity.
The mixture of HepG2 cell suspension and reagents were dispensed at 600cells/6 ul/well in 1536-well tissue culture treated black solid bottom plates using a Multidrop dispenser. After the assay plates were incubated at a 37 C/5% CO2 incubator for 5 hours, 23 nL of compounds dissolved in DMSO, positive and negative controls was transferred to the assay plate by a pintool work station. The plates were incubated at 37 C for 40 hours. The fluorescence intensity were measured at 0h, 8h, 16h, 24h, 32h and 40h time points using ViewLux plate reader during compound treatment.
% is scaled to controls: 0 for no effect and ±100 for the full control effect.

Row | Compound | cytotoxicity
1 | C[C@H](O)C(=O)Nc1c(I)c(C(=O)NC(CO)CO)c(I)c(C(=O)NC(CO)CO)c1I | -2.56% [at 35.3 µM] (inactive)
2 | C(=C(c1ccccc1)c1ccccc1)c1ccccc1 | -0.08% (inactive)
3 | Nc1nc(F)nc2c1ncn2[C@@H]1O[C@H](CO)[C@@H](O)[C@@H]1O | 0.142% [at 35.3 µM] (inactive)
4 | CCCCC1CCCCC(=O)O1 (stereo not given) | 1.37% (inactive)
5 | Cn1ccc2cc3c(cc21)CCN3C(=O)Nc1cccnc1 | -1.51% [at 15.8 µM] (inactive)
6 | NC(=O)c1c(Cl)cccc1Cl | -4.68% (inactive)
7 | C1C2OC2C2C1C1CC2C2OC12 (stereo not given) | 0.599% (inactive)
8 | CC(C)CCOC(=O)CC(C)C | 0.51% (inactive)
9 | CC(=O)O[C@H](CC(=O)[O-])C[N+](C)(C)C | -1.6% (inactive)
10 | O=C(O)c1ccccc1S | 4.06% [at 35.3 µM] (inactive)
11 | OCC(CO)(CO)COCC(CO)(CO)CO | 0.383% (inactive)
12 | COc1cccc(OC)c1 | -3.62% (inactive)
13 | CN(C)CCn1nnnc1SCC1=C(C(=O)O)N2C(=O)[C@@H](NC(=O)Cc3csc(N)n3)[C@H]2SC1 | -0.415% [at 35.3 µM] (inactive)
14 | CC(CCO)CCCC(C)(C)O (stereo not given) | 0.32% (inactive)
15 | Fc1ccccc1-c1ccccc1 | -0.353% (inactive)
16 | C=CCn1c(=O)n([C@@H]2O[C@H](CO)[C@@H](O)[C@H]2O)c2nc(N)[nH]c(=O)c21 | -13.1% [at 35.3 µM] (inactive)
17 | CO | -5.41% (inactive)
18 | C[N+](C)(C)CC[N+]1(C)Cc2c(Cl)c(Cl)c(Cl)c(Cl)c2C1 | 0.56% [at 35.3 µM] (inactive)
19 | Nc1nc2c(ncn2CCC(CO)CO)c(=O)[nH]1 | -14.4% [at 35.3 µM] (inactive)
20 | Cc1ccc(N)cc1[N+](=O)[O-] | -1.12% (inactive)

Row | Compound | cytotoxicity
21 | C=CCSCC1Nc2cc(Cl)c(S(N)(=O)=O)cc2S(=O)(=O)N1 (stereo not given) | -0.802% [at 35.3 µM] (inactive)
22 | COC(=O)CCCC(=O)O | -1.49% (inactive)
23 | CC1=CC(=O)CCC1 | -0.382% (inactive)
24 | O=C(O)c1cccc(C(=O)O)n1 | 0.182% (inactive)
25 | CC/C=C\CCCCO | 2.61% (inactive)
26 | c1ccc(CCCc2ccccn2)cc1 | -6.67% (inactive)
27 | O=[N+]([O-])c1ccc(Oc2ccc([N+](=O)[O-])cc2)cc1 | -3.68% (inactive)
28 | CC(C)[N+](C)(C)CC(O)COc1cccc2ccccc12 (stereo not given) | -3.04% [at 35.3 µM] (inactive)
29 | CSc1ccc(C=O)cc1 | 0.578% (inactive)
30 | O=C(O)/C=C/c1ccc(Cn2ccnc2)cc1 | -8.92% [at 35.3 µM] (inactive)
31 | c1ccc(SCCSc2ccccc2)cc1 | 1.4% (inactive)
32 | CC(C)(O)c1ccccc1 | -7.44% (inactive)
33 | CO[Si](CCCNCCC[Si](OC)(OC)OC)(OC)OC | 0.608% (inactive)
34 | CC(C)COC(=O)c1ccccc1O | -9.48% (inactive)
35 | CCCC(C)C(=O)O (stereo not given) | 3.75% (inactive)
36 | COC(C(=O)O)c1ccccc1 (stereo not given) | -3.39% (inactive)
37 | CCn1c(=O)c2c(nc(/C=C/c3ccc(OC)c(OC)c3)n2C)n(CC)c1=O | 3.75% [at 35.3 µM] (inactive)
38 | CNC(=O)c1c(I)c(NC(=O)CCCCC(=O)Nc2c(I)c(C(=O)O)c(I)c(C(=O)NC)c2I)c(I)c(C(=O)O)c1I | -14.3% [at 35.3 µM] (inactive)
39 | C=C(C)C(=O)OCCC(C)OC(=O)C(=C)C (stereo not given) | -1.14% (inactive)
40 | CCC(=O)Nc1cccc(N)c1 | -0.496% (inactive)
